Experimental findings from PubChem BioAssay (NCI) are described below.

Some test systems named below: NCI-H23 lung; NCI-H226 lung; NCI-H322M lung; HOP-62 NSCLC; NCI-H460 lung; HOP-92 NSCLC; NCI-H522 lung; A549/ATCC NSCLC; 786-0 renal; COLO 205 colon; DU-145 prostate; K-562 leukemia; MALME-3M melanoma; MDA-MB-231 breast; RXF 393 renal; SF-268 CNS; SF-295 CNS; SF-539 CNS; UACC-257 melanoma; M14 melanoma.
Holding throughout (test): NCI-60 one-dose screen, 48 h (100 = growth as untreated, 0 = no growth, -100 = all killed)
Common to all, as to conditions: 10 µM unless noted

About 83,000 compounds went through this panel and 20% of them were active in at least one assay; those are over-represented in the sample as a whole.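 The test compound was applied at a single concentration to cells in 96-well plates for 48 hours, and percent growth was recorded.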 A number with no mark means an inactive call. Active and inactive are the calls of the source. The calls were made as follows: active = growth percent below 10; inactive = the rest.

Take `O=c1n(C2OC(CO)C(O)C2O)ccc2nccn12` (stereo not given): the growth was 113% in the test on NCI-H23 lung; 110% in the test on NCI-H226 lung; 114% with NCI-H322M lung; 127% with HOP-62 NSCLC; 99.9% in the test with NCI-H460 lung; 105% in the test on HOP-92 NSCLC. Also, the growth was 116% in the test on NCI-H522 lung; 96% in the test on A549/ATCC NSCLC; 103% in the test on 786-0 renal; 126% with COLO 205 colon; 107% in the test on DU-145 prostate; 102% in the test with K-562 leukemia. For the same compound, the growth with MALME-3M melanoma was 112%; with MDA-MB-231 breast, 117%; with RXF 393 renal it was 162%; with SF-268 CNS it was 107%; in the test with SF-295 CNS it was 108%; in the test with SF-539 CNS, 112%. Besides, the figures for the growth in the test with UACC-257 melanoma and in the test on M14 melanoma were 100% and 105%, respectively.

Take `CCCCCCCCCCCCCCCCCCOc1ccccc1CC(=O)OCC[N+]1(C)CCCCC1`: the growth in the test with NCI-H23 lung is 29.8%; with NCI-H226 lung, 28.1%; in the test with NCI-H322M lung it was 84.6%; in the test with HOP-62 NSCLC, 70%; in the test with NCI-H460 lung, 62.2%; in the test on HOP-92 NSCLC, -9.25% (active). Further, the growth with NCI-H522 lung was 33.3%; in the test on A549/ATCC NSCLC, 42.2%; with 786-0 renal, 31.2%; with COLO 205 colon it was 55.6%; with DU-145 prostate, 71.6%; with K-562 leukemia, 22.6%. Moreover, the growth in the test with MALME-3M melanoma is 45.3%; in the test with MDA-MB-231 breast it was 10.3%; in the test with RXF 393 renal, -3.91% (active); in the test on SF-268 CNS, 43.5%; with SF-295 CNS, 73.6%; with SF-539 CNS it was 68.6%. The growth is 80.6% with UACC-257 melanoma and 34.7% in the test on M14 melanoma.

`O=C(/C=C/c1ccc(Cl)cc1)c1ccc(-n2cc(CN3CCN(c4cc5c(cc4F)c(=O)c(C(=O)O)cn5C4CC4)CC3)nn2)cc1`: the growth was 85.4% in the test with NCI-H23 lung; 76.3% in the test on NCI-H226 lung; 78.1% in the test with NCI-H322M lung; 85.5% in the test on HOP-62 NSCLC; 82.2% in the test with NCI-H460 lung; 84.8% in the test on HOP-92 NSCLC. For the same compound, the growth in the test with NCI-H522 lung was 79.1%; in the test with A549/ATCC NSCLC, 89%; in the test with 786-0 renal, 78.1%; in the test with COLO 205 colon it was 97.1%; in the test on DU-145 prostate, 90.8%; in the test on K-562 leukemia, 67.5%. Further, the growth in the test with MALME-3M melanoma is 84.8%; in the test with MDA-MB-231 breast it was 88.1%; in the test with RXF 393 renal it was 75%; in the test with SF-268 CNS, 77.3%; in the test on SF-295 CNS, 90.7%; in the test with SF-539 CNS, 92.8%. The growth with UACC-257 melanoma is 91.7%; in the test with M14 melanoma, 88.7%.

Turning to `C=CCn1c(SCC(=O)Nc2ccc(C(=O)/C=C/c3ccc(Cl)cc3)cc2)nnc1-c1ccc(Cl)c(Cl)c1`, the growth with NCI-H23 lung was 85%; with NCI-H226 lung, 85.7%; in the test with NCI-H322M lung it was 83.4%; in the test on HOP-62 NSCLC, 84.3%; with NCI-H460 lung, 90.2%; with HOP-92 NSCLC, 70.2%. Further, the growth with NCI-H522 lung was 66.5%; in the test with A549/ATCC NSCLC, 67.4%; in the test with 786-0 renal it was 82.9%; in the test on COLO 205 colon, 100%; in the test on DU-145 prostate, 92.2%; in the test with K-562 leukemia it was 50.4%. Moreover, the growth in the test on MALME-3M melanoma was 85.2%; with MDA-MB-231 breast, 85.2%; in the test with RXF 393 renal it was 75.1%; in the test with SF-268 CNS, 80.4%; with SF-295 CNS, 93.9%; in the test with SF-539 CNS, 87%. In addition, the growth in the test on UACC-257 melanoma is 93.9%; with M14 melanoma, 80.1%.

As for `COc1cc(OCc2cccc(-c3ccc4c(c3)OCCO4)c2C)cc(OC)c1C=O`, the growth in the test with NCI-H23 lung is 52.4%; with NCI-H226 lung, 32.6%; in the test on NCI-H322M lung it was 85.3%; with HOP-62 NSCLC, 73.4%; with NCI-H460 lung it was 72.2%; with HOP-92 NSCLC, 79.5%. Also, the growth with NCI-H522 lung is 42.7%; in the test with A549/ATCC NSCLC, 69%; in the test with 786-0 renal, 67.1%; in the test with COLO 205 colon, 40.8%; in the test with DU-145 prostate, 77.8%; in the test on K-562 leukemia, 29.9%. In addition, the growth in the test on MALME-3M melanoma was 58.9%; in the test on MDA-MB-231 breast, 64.8%; in the test on RXF 393 renal, 74.2%; in the test with SF-268 CNS, 70.3%; with SF-295 CNS, 72.1%; in the test with SF-539 CNS, 77.9%. For the same compound, the growth was 42.3% in the test with UACC-257 melanoma and 59.2% with M14 melanoma.

Regarding `O=C(COc1ccc(/C=C2\Oc3ccccc3C2=O)cc1)Nc1nccs1`, the growth in the test with NCI-H23 lung is 87.6%; in the test with NCI-H226 lung, 89.8%; in the test on NCI-H322M lung, 89.3%; in the test with HOP-62 NSCLC it was 86.8%; in the test with NCI-H460 lung it was 107%; with HOP-92 NSCLC, 34.3%. Further, the growth in the test on NCI-H522 lung was -30.2% (active); with A549/ATCC NSCLC, 97.5%; in the test on 786-0 renal it was 88.1%; with COLO 205 colon, 107%; in the test on DU-145 prostate it was 109%; in the test with K-562 leukemia it was 70.1%. For the same compound, the growth in the test on MALME-3M melanoma was 98.1%; in the test on MDA-MB-231 breast it was 76.6%; with RXF 393 renal, 95.5%; in the test with SF-268 CNS, 75.1%; in the test with SF-295 CNS, 116%; with SF-539 CNS it was 99.9%. The growth is 113% in the test on UACC-257 melanoma and 105% in the test on M14 melanoma.

On to `CN1CCN(CCCNC(=O)c2c3c(n4ccccc24)C(=O)c2ncccc2C3=O)CC1`, for which the growth is -24.3% (active) with NCI-H23 lung; 33.7% with NCI-H226 lung; -23.9% (active) with NCI-H322M lung; 25.8% with HOP-62 NSCLC; -60.1% (active) in the test with NCI-H460 lung; 14.9% in the test on HOP-92 NSCLC. Also, the growth was -43.4% (active) with NCI-H522 lung; -25.5% (active) in the test with A549/ATCC NSCLC; 28.5% in the test on 786-0 renal; -73% (active) in the test with COLO 205 colon; 17.8% in the test on DU-145 prostate; -1.31% (active) with K-562 leukemia. The growth is -91.2% (active) in the test on MALME-3M melanoma; 0.342% (active) in the test with MDA-MB-231 breast; 21.1% in the test with RXF 393 renal; 9.37% (active) in the test on SF-268 CNS; 28.4% in the test with SF-295 CNS; -4.38% (active) with SF-539 CNS. Besides, the growth was -55.8% (active) in the test with UACC-257 melanoma and -53.9% (active) in the test with M14 melanoma.

With `CCOC(=O)c1cc(C(=O)c2cc(OC)cc(OC)c2)n2ccccc12`, the growth was 67.3% in the test with NCI-H23 lung; 73.5% in the test with NCI-H226 lung; 86.3% with NCI-H322M lung; 30% in the test on HOP-62 NSCLC; 15% in the test with NCI-H460 lung; 64.3% in the test with HOP-92 NSCLC. The growth in the test with NCI-H522 lung was 40.9%; in the test on A549/ATCC NSCLC, 35.7%; in the test with 786-0 renal, 36.4%; with COLO 205 colon, 13.5%; in the test with DU-145 prostate it was 53.8%; in the test with K-562 leukemia it was 15.8%. Besides, the growth was 31.8% in the test with MALME-3M melanoma; 55.8% in the test with MDA-MB-231 breast; 49.6% in the test on RXF 393 renal; 46.8% with SF-268 CNS; 26.1% with SF-295 CNS; 44.8% in the test with SF-539 CNS. For the same compound, the growth with UACC-257 melanoma was 43.9%; in the test on M14 melanoma, 3.55% (active).
